This passage reports growth results from PubChem BioAssay (NCI).

Common to all, as to assay: NCI-60 one-dose screen, 48 h (100 = growth as untreated, 0 = no growth, -100 = all killed)
Details in all cases: 10 µM unless noted

Experiment [1] concerns DU-145 prostate.
Experiment [2] has as its system K-562 leukemia.
Experiment [3] concerns MALME-3M melanoma.
Experiment [4] concerns MDA-MB-231 breast.
The test system of experiment [5] is RXF 393 renal.
Experiment [6] relates to SF-268 CNS.
The test system of experiment [7] is SF-295 CNS.
In experiment [8] the test system is SF-539 CNS.
Experiment [9] has as its system UACC-257 melanoma.
Experiment [10] deals with M14 melanoma.
For experiment [11], the system named is HCT-15 colon.
In experiment [12] the test system is SNB-75 CNS.
Experiment [13] deals with SNB-19 CNS.
Experiment [14] has as its system U251 CNS.
Experiment [15] deals with PC-3 prostate.
The subject of experiment [16] is SK-MEL-5 melanoma.
The subject of experiment [17] is UACC-62 melanoma.
Experiment [18] relates to LOX IMVI melanoma.
Experiment [19] deals with SK-MEL-28 melanoma.
For experiment [20], the system named is HT29 colon.

The panel holds about 83,000 compounds, 20% with a hit somewhere; the sample as a whole holds those more often.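 Cells were grown in 96-well plates and exposed to the test compound at a single concentration for 48 hours; results are reported as percent growth, with values below 10 considered active.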 Unmarked numbers belong to inactive results. Active and inactive are the calls of the source.

In the case of `C#COc1cccc(Nc2c(C#N)cnc3ncc(NC(=O)CCl)cc23)c1`, the growth in [1] is 33.2% [6.25 µM]; in experiment [2], 6.93% [6.25 µM] (active); in experiment [3], 76.9% [6.25 µM]; in experiment [4] it was 20.9% [6.25 µM]; in experiment [5], 54% [6.25 µM]; in [6] it was 6.32% [6.25 µM] (active). The growth is 42.1% [6.25 µM] in experiment [7]; -7.95% [6.25 µM] (active) in experiment [8]; 47.1% [6.25 µM] in [9]; 41.2% [6.25 µM] in [10]; 22.8% [6.25 µM] in experiment [11]; 54.2% [6.25 µM] in experiment [12]. Besides, the growth is 11% [6.25 µM] in experiment [13]; -42.8% [6.25 µM] (active) in [14]; 19.6% [6.25 µM] in [15]; 47.7% [6.25 µM] in [16]; 37.5% [6.25 µM] in experiment [17]; -2.95% [6.25 µM] (active) in experiment [18]. Also, the growth in [19] was 50.8% [6.25 µM].

Take `NNc1nc(-c2cccnc2)nc2c1sc(=S)n2-c1ccccc1`: the growth in experiment [1] was 106%; in experiment [2], 75.5%; in experiment [3], 100%; in experiment [4] it was 105%; in [5] it was 114%; in experiment [6], 89.6%. The growth was 98.1% in [7]; 95.6% in experiment [8]; 92.3% in [9]; 99.9% in experiment [10]; 96.3% in experiment [11]; 87.4% in [12]. Besides, the growth in experiment [13] is 113%; in experiment [14], 90.6%; in experiment [15], 72.6%; in experiment [16], 98.4%; in [17], 108%; in experiment [18] it was 86.7%. Further, in [19], the growth was 119%.

In the case of `CCNCCNc1cc(-c2ccc(C(F)(F)F)cc2)c(C#N)c2nc3ccccc3n12`, the growth in [1] is -95.1% (active); in experiment [2] it was -50.9% (active); in experiment [3], -78.1% (active); in experiment [4], -79.8% (active); in experiment [5] it was -93.9% (active); in [6] it was -75.3% (active). Also, the growth in experiment [7] was -72.5% (active); in experiment [8] it was -88% (active); in [9] it was -80.2% (active); in experiment [10], -82.5% (active); in experiment [11], -75.4% (active); in experiment [12] it was -95.5% (active). Besides, the growth in experiment [13] was -78.1% (active); in [14] it was -87.1% (active); in experiment [15] it was -72.6% (active); in [16], -91.8% (active); in experiment [17], -74.4% (active); in experiment [18], -95.4% (active). Besides, the growth in experiment [19] was -86.4% (active).

`O=C(/C=C(/C=C/c1ccc2[nH]ccc2c1)OB(F)F)/C=C/c1ccc2[nH]ccc2c1`: the growth in experiment [1] is 3.56% (active); in experiment [2] it was -21.9% (active); in [3], 31.1%; in [4], 12.2%; in experiment [5], -57.6% (active); in experiment [6] it was 16.7%. In addition, the growth in experiment [7] was -25.4% (active); in experiment [8] it was -7.54% (active); in [9], 43.3%; in [10] it was -27.5% (active); in experiment [11], -52.9% (active); in experiment [12], 23.1%. In addition, the growth is 12.9% in experiment [13]; -84.1% (active) in experiment [14]; -6.64% (active) in experiment [15]; 12.2% in [16]; -21.5% (active) in [17]; -64.3% (active) in experiment [18]. For the same compound, the growth in experiment [19] is 22%.

As to `O=C1c2ccc3c4c5ccc(c24)C(=O)N1CCCOCCCCOCCCNCc1ccc(cc1)CNCCCOCCCCOCCCN(C3=O)C5=O`, the growth was 8.84% (active) in [1]; -19.3% (active) in experiment [2]; -90.7% (active) in experiment [3]; -11.7% (active) in experiment [4]; 30.3% in experiment [5]; 2.25% (active) in experiment [6]. Also, the growth is 91.5% in [7]; -85.7% (active) in experiment [8]; -78.9% (active) in experiment [9]; -85.3% (active) in [10]; -41% (active) in experiment [11]; 98.1% in [12]. Moreover, the growth is -2.17% (active) in experiment [13]; -78.3% (active) in [14]; 6.2% (active) in experiment [15]; -99.9% (active) in [16]; -90.3% (active) in experiment [17]; -87.8% (active) in experiment [18]. Also, in experiment [19], the growth is -24.1% (active).

For `C1CCC([PH+](C2CCCCC2)C2CCCCC2[PH+](C2CCCCC2)C2CCCCC2)CC1.[Au].[CH-]1CCCCC1C1CCCC[N-]1` (stereo unspecified), the growth in experiment [1] is -52.8% (active); in experiment [2] it was -0.185% (active); in [3] it was -44.3% (active); in experiment [4] it was -27.6% (active); in [5], -92.4% (active); in experiment [6], -55% (active). Also, the growth in [7] is -42.9% (active); in experiment [8], -90.4% (active); in [9], -53.8% (active); in [10], -41.3% (active); in experiment [11], -26.2% (active); in experiment [12], -31.8% (active). The growth in [13] is -96.6% (active); in experiment [14], -84.3% (active); in experiment [15], -16.7% (active); in [16], -98% (active); in experiment [17], -79.7% (active); in [18] it was -96.5% (active). Also, the growth in experiment [19] is -83.2% (active).

Regarding `COc1ccc(/C=N/C2=C(C#N)C(c3ccccc3)c3ccc4ccccc4c3O2)cc1` (stereo unspecified), the growth in [1] is 25.6%; in experiment [2], 12.2%; in [3], 43.6%; in experiment [4] it was 18.7%; in experiment [5] it was 26%; in experiment [6] it was 46.5%. For the same compound, the growth was 9% (active) in experiment [7]; -8.29% (active) in experiment [8]; 48.4% in experiment [9]; 2.72% (active) in [10]; 15.8% in [11]; 15.5% in experiment [12]. The growth in experiment [13] is 24.6%; in experiment [14] it was 18.5%; in experiment [16] it was 16.3%; in experiment [17] it was 15.8%; in experiment [18], 29.5%; in [19] it was 41.4%.

Regarding `Oc1c(Br)cc(Br)c2ccc(Cn3cc(-c4ccc(C(F)(F)F)cc4)nn3)nc12`, the growth in [1] is 46.2%; in experiment [2], 6.39% (active); in experiment [3], 16.7%; in experiment [4] it was 96.3%; in experiment [5] it was 1.8% (active); in experiment [6] it was 85.7%. Moreover, the growth in [7] is 105%; in experiment [8], 56.2%; in experiment [9], 54.9%; in [10], 48.6%; in experiment [11] it was 25.2%; in experiment [12], 77.2%. The growth in experiment [13] is 94%; in experiment [14], 102%; in [15], 77.6%; in experiment [16] it was 98.2%; in [17], 67.8%; in experiment [18], 11.5%. The growth in experiment [19] is 48.1%.

With `COc1ccc(-c2cc(-c3cccnc3)nc3sc4c(=O)[nH]c(-c5ccc(Cl)cc5)nc4c23)cc1OC`, the growth in experiment [1] was 105%; in experiment [2], 85.7%; in experiment [3], 115%; in experiment [4], 76.7%; in experiment [5], 103%; in [6], 93.4%. Besides, the growth in [7] is 99.5%; in [8], 96.1%; in experiment [9], 97.5%; in [10] it was 106%; in experiment [20], 96.3%; in [12] it was 87.4%. Moreover, the growth in experiment [13] was 95.9%; in [14], 82.7%; in experiment [15], 90.4%; in [16], 89.9%; in experiment [17], 90.5%; in experiment [18], 86%. Besides, in experiment [19], the growth was 102%.

Take `COc1cc2c(cc1OCCCN1CCN(CCCOc3cc4c(cc3OC)C(=O)N3CCC[C@H]3C=N4)CC1)C=CC(C)(C)O2`: the growth in experiment [1] was -100% (active); in experiment [2], -35.8% (active); in experiment [3] it was -89.1% (active); in [4], -81.9% (active); in experiment [5], -92% (active); in experiment [6], -91.9% (active). Further, the growth was -59.2% (active) in experiment [7]; -100% (active) in [8]; -62.4% (active) in [9]; -74.2% (active) in experiment [10]; -100% (active) in [20]; -94.6% (active) in experiment [13]. Also, the growth was -75.3% (active) in [15]; -100% (active) in experiment [16]; 1.28% (active) in experiment [17]; -98.6% (active) in experiment [18]; -100% (active) in [19].

With `Nc1[nH]n2cc(-c3ccccc3)nc2c1N=Nc1ccc(S(N)(=O)=O)cc1`, the growth in experiment [1] was 42.9%; in [2], 32.9%; in experiment [3], 25.6%; in [4], 20%; in experiment [5], 6.61% (active); in experiment [6], 36.5%. The growth in experiment [7] is 48%; in experiment [8], 19.6%; in experiment [9], 68.9%; in [10] it was 31.4%; in [20], 38.8%; in [12], 1.09% (active). In addition, the growth in experiment [13] is 60.4%; in [14], 38.7%; in experiment [15], 32.4%; in experiment [16], 26.8%; in experiment [17], 31.3%; in experiment [18], 17.4%. The growth in experiment [19] is 45%.
